Source: PubChem (several laboratories)
Gli-Sufu block: Gli-Sufu pathway antagonists, primary screen, luciferase luminescence, Sufu-KO-LIGHT cells, uHTS | inhibition, % at 5 µM | actives 0.74% (n = 340,000) | Sufu-KO-LIGHT fibroblasts, Gli luciferase reporter luminescence;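 active means inhibition above about 55%, limit read from the data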
NR2F2 inh: NR2F2 transcriptional activity inhibitors, primary screen, cell-based, luciferase reporter, HEK293T, luminescence; COUP transcription factor 2 (Homo sapiens), P24468; HEK293T NGFI-A luciferase reporter; inhibition, % at 8.6 µM; actives 0.7% (n = 370,000); AID 686940, 2013;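 active means inhibition above a per-plate cutoff, mean inhibition of test wells between control levels plus 3 SD, cut at about 38% in these data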;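 further: cells cotransfected with COUP-TFII expression vector driving the NGFI-A reporter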
Target sequence (P24468 whole entry, looked up): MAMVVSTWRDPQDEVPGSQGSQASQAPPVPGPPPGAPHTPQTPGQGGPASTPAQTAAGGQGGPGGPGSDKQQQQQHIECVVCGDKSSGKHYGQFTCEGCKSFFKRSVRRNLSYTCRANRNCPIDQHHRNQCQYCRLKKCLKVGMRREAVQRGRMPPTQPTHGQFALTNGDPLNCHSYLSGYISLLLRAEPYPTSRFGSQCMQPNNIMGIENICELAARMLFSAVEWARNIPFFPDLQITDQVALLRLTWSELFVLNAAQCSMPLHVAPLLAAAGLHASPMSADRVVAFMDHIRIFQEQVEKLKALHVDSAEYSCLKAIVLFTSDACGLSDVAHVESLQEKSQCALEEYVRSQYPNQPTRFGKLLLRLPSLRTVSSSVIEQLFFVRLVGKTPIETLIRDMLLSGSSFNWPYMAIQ
Cardio protect: cardioprotection against H2O2-induced cell death, primary screen, uHTS, H9c2 cells, ATPLite luminescence; H9c2 cardiomyocytes, H2O2 injury protection, 2 h; protection from H2O2 cell death, % at 20 µM; actives 0.63% (n = 360,000);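 active means compounds giving at least 50% protection of heart cells from peroxide-induced death in the single-dose screen, raw or plate-pattern-corrected value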
GAA850 FXN act: FXN promoter activators, primary screen, cell-based, luciferase luminescence, HEK293 lucGAA850 | activation, % at 6 µM | actives 0.56% (n = 360,000) | HEK293 lucGAA850 FXN promoter luciferase reporter, 24 h; percent of 10 µM SAHA response;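 active means activation above the average of all compounds screened plus 3 SD, cutoff fixed separately per campaign, cut at about 7.5% in these data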
GalR3 antag: GalR3 antagonists in HEK293 cells, primary screen, cell-based, fluorescence readout; inhibition, % at 3 µM; Galanin receptor type 3 (Homo sapiens), O60755; actives 0.44% (n = 360,000); HEK293 GalR3-CNG cAMP membrane potential fluorescence; galR3 body fused to GalR1 C-terminus;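 active means inhibition above the screen-wide average plus 3 SD, cut at about 13% in these data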;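 further: forskolin and galanin both at EC90 stimulate the cells; cAMP rise reported by CNG channel membrane potential dye signal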
SMARCA2 act: SMARCA2 (BRM) function activators, primary screen, cell-based, luminescence, high throughput; MG213 cells, MMTV-luciferase reporter, dexamethasone, overnight; activation, % at 9.1 µM; actives 1% (n = 370,000); AID 652017, 2013; in the data active means activation above about 7.8%
Gal4-VP16 ctr: Gal4-VP16 luciferase reporter inhibitors, counter-screen for COUP-TFII antagonist project, cell-based, luminescence, HEK293. shares compounds with NR2F2 inh. inhibition, % at 8.5 µM. actives 25% (n = 2,500); in the data active means inhibition above about 13%
COUP-TFII conf: NR2F2 transcriptional activity inhibitors, confirmation, cell-based, luciferase reporter, HEK293, triplicate | shares compounds with NR2F2 inh | HEK293 NGFI-A luciferase reporter, luminescence | inhibition, % at 8.5 µM | actives 45% (n = 2,500);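 active means mean inhibition over three repeats above a set limit taken from the earlier primary screen, cut at about 38% in these data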
Hits are given with their value; . = inactive; / = no result given. The list is not random: actives were taken first. Their share in the collection is about 3.4%.

SMILES | Gli-Sufu block | NR2F2 inh | Cardio protect | GAA850 FXN act | GalR3 antag | SMARCA2 act | Gal4-VP16 ctr | COUP-TFII conf
COc1ccccc1NC(=O)CSc1nnnn1C1CCCCC1 | . | . | . | . | . | . | / | /
N/C(=N\OC(=O)Cc1cccc2ccccc12)c1ccccn1 | . | . | . | . | . | . | / | /
CC(=O)Nc1ccc(NC(=O)COC(=O)c2cc(S(=O)(=O)N(C)C)ccc2N2CCCC2)cc1 | . | . | . | . | . | . | / | /
CN(C(=O)c1ccc(=O)n(Cc2ccc(Cl)cc2)c1)c1ccccc1 | . | . | . | . | . | . | / | /
Cc1cccc(-c2nnc(-c3cccc4ccccc34)o2)c1 | . | . | . | . | . | . | / | /
CCOC(=O)C(=CNc1cccnc1Oc1ccc(C)c2c1CCC2)C(=O)OCC | . | . | . | . | . | . | / | /
CCc1c(C)nc2ncnn2c1NCCc1ccc(Cl)cc1 | . | 46.8 | . | . | . | . | . | .
Cc1cc(C(=O)COC(=O)c2cccc(NS(C)(=O)=O)c2)c(C)n1CC1CCCO1 (centres undefined) | . | 72 | . | . | . | . | . | 57
COC(=O)CCC/C=C1/SCC(NC(=O)c2ccccc2)C1O (centres undefined) | . | . | . | . | . | . | / | /
Cc1nc2ccc(NC(=O)c3ccc(Br)o3)cc2s1 | / | . | . | . | . | . | / | /
COc1cccc(CNCc2ccc(SC)cc2)c1OC | . | . | . | . | . | . | / | /
Cc1cc(/C=C2\SC(=O)N(C)C2=O)c(C)n1-c1ccc(O)cc1 | . | 50 | . | . | . | . | . | .
COc1ccc(CN(C)C(=O)c2cccc(S(=O)(=O)N3CCN(c4ccccc4)CC3)c2)c(OC)c1OC | . | 41 | . | . | . | . | . | .
CSc1ccc(CN(C)C(=O)c2cccc(S(=O)(=O)N3CCN(Cc4ccccc4)CC3)c2)cc1 | . | 41 | . | . | . | . | . | .
O=C(COc1ccc(Cl)cc1Cl)Nc1ccccn1 | . | 89 | . | . | . | . | 64 | 82
Cn1nc(CC(=O)N2CCN(c3ccccc3)CC2)c2ccccc2c1=O | . | . | . | . | . | . | / | /
Cc1nn(C2CCS(=O)(=O)C2)c(Cl)c1/C=C/C(=O)OCC(=O)c1cc(C)n(-c2ccc(F)cc2)c1C (centres undefined) | . | 63 | . | . | . | . | . | 37
CC(=O)c1ccc(NC(=S)N2CCCC(CO)C2)cc1 (centres undefined) | . | . | . | . | . | . | / | /
Cc1cc2nc(-c3ccc(SCC(=O)Nc4ccc5c(c4)OCCO5)nc3)[nH]c2cc1C | . | . | . | . | . | . | / | /
COc1ccc(-c2cn[nH]c2-c2ccc(OCc3ccc([N+](=O)[O-])cc3)cc2O)cc1OC | . | 38 | . | . | . | . | . | .
FC(F)(F)c1cccc(Cc2noc(CN3CCC(c4ccncc4)CC3)n2)c1 | . | 53 | . | . | . | . | . | .
CNC(=O)c1c(Cl)cnn1-c1ccc(C)cc1 | . | . | . | . | . | . | / | /
COc1ccc(-c2nc(N3CCCCCC3)sc2C(=O)c2ccccc2)cc1 | . | 58 | . | . | . | . | . | .
COc1cc(NC(=O)[C@H]2O[C@@H](n3cnc4c(N)ncnc43)[C@H](O)[C@@H]2O)cc(OC)c1OC | / | . | . | / | . | . | / | /
O=C(c1ccc(Cl)c(Cl)c1)N1CCN(c2ccnc3cc(Cl)ccc23)CC1 | / | 54 | / | / | / | / | . | .
SMILES | Gli-Sufu block | NR2F2 inh | Cardio protect | GAA850 FXN act | GalR3 antag | SMARCA2 act | Gal4-VP16 ctr | COUP-TFII conf
COc1ccc(CNCCCn2cnc3c(SC)ncnc32)cc1 | / | . | . | . | . | . | / | /
CCOc1ccc(-c2cc(CCCC(=O)NCCCOC)no2)cc1 | . | 59.2 | . | . | . | . | 22.8 | .
O=C(NC1CCCCN(Cc2cccc(Cl)c2)C1=O)c1ccc(COc2ccccc2)cc1 (centres undefined) | / | 48 | / | / | / | . | . | .
O=C(c1ccc(Cl)c(S(=O)(=O)N2CCCCCC2)c1)N1CCN(c2ccccn2)CC1 | . | 42.3 | . | . | . | . | . | .
CC(=O)c1cn(CCOc2ccc(F)cc2)c2ccccc12 | . | 47 | . | . | . | . | . | .
Cc1cccc(C)c1NC(=O)c1cc(S(=O)(=O)N2CCc3ccccc32)cn1C | . | . | . | . | / | . | / | /
CSc1ccc(CN(C)C(=O)c2cc(S(=O)(=O)NCc3ccccc3)ccc2C)cc1 | . | 53 | . | . | . | . | . | .
Cc1cc(NC2CCCC2)n2ncc(-c3ccccc3)c2n1 | . | 48 | . | . | . | . | . | 52
COCCn1c(C)cc(C(=O)COC(=O)c2ccccc2Br)c1C | . | 87 | . | . | . | . | 72 | 95
O=C(/C=C/c1ccccc1)NNC(=O)c1cccc(Cl)c1 | . | . | . | . | . | . | / | /
O=C(Nc1ccncc1)c1ccc(Cl)c(S(=O)(=O)N2CCCCC2)c1 | . | 61.0 | . | . | . | . | . | 40.2
COc1ccc(Cl)cc1C(=O)Nc1nc2ccccc2[nH]1 | . | . | . | . | . | . | / | /
N/C(=N\OC(=O)Cc1ccc(Cl)cc1)c1ccccn1 | . | . | . | . | . | . | / | /
CCCCOc1ccc(Br)cc1CSC(=N)N | 65 | 76 | . | . | 23 | . | . | 44
Brc1ccc([C@H]2C=C[C@H]3CCCN4CC[C@H]2[C@@H]3[C@]42CO2)cc1 | / | . | / | / | . | . | / | /
Cc1ccccc1-c1nnn(CC(=O)Nc2ccc3c(c2)OCO3)n1 | . | . | . | . | . | . | / | /
COc1ccc(/C=C/C(=O)Nc2ccc(C)c(S(=O)(=O)N3CCOCC3)c2)cc1 | . | 68 | . | . | . | . | . | .
CN=C1S/C(=C\c2cc(C)n(-c3ccccc3F)c2C)C(=O)N1C | . | 50 | . | . | . | . | . | .
COc1cc(OC)c(OC)cc1CCC(C)NC(=O)Cc1ccccc1 (centres undefined) | . | . | . | . | . | . | / | /
Cc1ccc(NC(=O)O/N=C/c2c(C)nn(C(C)(C)C)c2C)cc1Cl | . | 100 | . | . | . | . | 93 | 110
COc1ccc(-n2c(=O)c(CCC(=O)N3CCN(c4cccc(OC)c4)CC3)nc3ccccc32)cc1 | / | . | . | . | . | . | / | /
c1cncc(CNc2ncnc3ccc(-c4ccoc4)cc23)c1 | . | 38 | . | . | . | . | . | .
